In PubChem BioAssay AID1508600 (Functional Genomics Laboratory (NCATS/FGL), 2020):
The whole screen tested about 53,000 sequences, of which about 3,700 (7%) were called active. This is one part of a sample in which actives are shown more often than they occur.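 Rule for the calls: active = gene knockdowns whose robust z-score for IL-1 alpha signal is at least 2 or at most -2, so actives lie on both sides; inactive = the rest.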

Test: Components of the Cytosolic LPS Sensing Pathway: Gene Identification via Genome-wide siRNA Screen;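 note: robust z of the log signal after scaling to non-targeting control siRNA wells of the plate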
Conditions: RAW264.7 macrophages, IL-1a HTRF, actives lie on both sides, screened at 100 nM (by protocol), cells primed 5 h with Pam3CSK4 first
Method in brief: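 RAW264.7; siRNA 100 nM final, RNAiMAX, 48h 37 degrees C; Pam3CSK4 5 h; LipidA + TransIT-TKO 24 h; IL-1a HTRF; CellTiter-Glo viability; robust z vs negative-control median.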

Sequence	z-score
GGAACUUAAGAACUUUCUATT against Calb1	2.3 (active)
CGUGGACAUCGAUAUCACCTT against Slc26a8	-0.737 (inactive)
GAAGAGGGCACCUAGUUUCTT against Cox7b	0.249 (inactive)
GGACCUUCCAGCAAGAUUUTT against Rnf13	0.28 (inactive)
CCGCUAGACAAAUUUUGCCTT against Slc6a2	1.45 (inactive)
GGACUCCUCAUGCUGAAGATT against Cdh13	1.97 (inactive)
CCAGCCAUAUCAACCGUAUTT against Lzts3	0.084 (inactive)
GGCCUUCUCUGACUUUCUGTT against Zfp324	-0.633 (inactive)
GGUAUCCCUAACUGGCAGUTT against Tro	-0.849 (inactive)
GCCUAGCUGAAAACGUGUCTT against Cog4	5.04 (active)
GCAUAUAAGAGAAGUGCCUTT against Parl	0.298 (inactive)
GCUAGAGUACAGCAAGCUGTT against Aifm3	1.21 (inactive)
GCCUUUAACAGCUCUUAAUTT against Gm4894	0.999 (inactive)
GGUAUGUUUUAUCUUGACATT against Olfr851	0.269 (inactive)
GGAAAUGCUUCUGAGCUAGTT against Desi2	1.71 (inactive)
GCUGCAUUACAAGCCCAACTT against Zfp414	-0.218 (inactive)
CCUCGUAUUAGAUGAUGCATT against Snrpe	-2.79 (active)
GGAAAGAACAACAAAGGAGTT against Snx9	0.84 (inactive)
GGAAGCACUCAGUGCUCUGTT against Igfbp6	2.06 (active)
GCGCGUGACAAGGAGGAUUTT against Ska3	1.03 (inactive)
GGACUGCUGGGAGAACUUUTT against Zcchc3	0.76 (inactive)
GCUGGUCAAGGGUCUAGAGTT against Saa3	-2.05 (active)

Sequence	z-score
GCUUAAGGGAUAACAUAUUTT against Svs2	-0.756 (inactive)
GCUAUCCCUUUAUGUAACATT against Prl7b1	-0.224 (inactive)
GGACGUGACAGACAUUAUUTT against Htr5b	-2.81 (active)
GGGAAUAUGUGAAACAGACTT against Syk	-0.229 (inactive)
GCACCUUCAGCUAUCUAACTT against Nepn	0.478 (inactive)
GCAACAAAUUUGAAUCAGATT against Chic2	-0.185 (inactive)
AAACUUGGCGUAUCAGGAATT against Gm3696	-1.45 (inactive)
GGUUCAGCUGGUCCUAUCUTT against Olfr1099	-2.07 (active)
GGCAGCAUUGAGUGUGUGATT against Asb13	2.53 (active)
GGCCUUCACUGAUGAAUGUTT against Pramel32	-2.21 (active)
GGAGGAUGGUGCCAACAUUTT against Psmc3	-2.02 (active)
GGUAUUGAUGCCAAAUUAATT against Plekha5	1.38 (inactive)
GCAAGCCCUGGAAGAAUUATT against Nat8	2.26 (active)
CCUGCAUACGAAGUACAUATT against Bsg	2.75 (active)
CCUCAUCAAUCAGCCUAUGTT against Olfr1178	-1.83 (inactive)
GUUCUUCUCUGUUGGUGCUTT against Vmn1r24	-2.12 (active)
GGAGUUUUCAGCAACAAAUTT against Fgf5	-0.829 (inactive)
CCUAUCAAAUUAAAUGCGCTT against Muc13	-0.6 (inactive)
CCCAAAUUGAUCCUAGCCUTT against Prkar1b	0.307 (inactive)
GGAGGCCAAGCAGAAAGAGTT against Kars	0.184 (inactive)
CCUAUCCAGAUGUCAUUAATT against Hoxa11	0.849 (inactive)
GGCAAACUGUCUCUUCAGATT against Pim1	-0.131 (inactive)

Sequence	z-score
GGAUAGAAAACAGUAUCUGTT against Fggy	1.07 (inactive)
CCCAGUAUCAGACUAUCAUTT against Inpp4a	-0.178 (inactive)
GGGCUGCUAUUUUGAUGGUTT against Chrd	0.704 (inactive)
CCACUGUCCCUAAGGUACUTT against Olfr161	-0.292 (inactive)
GAUAACAAGCAUCUCAUGUTT against Krtap6-5	-0.411 (inactive)
GGCCUACGAAGUGCAAAGATT against Sipa1l3	-0.667 (inactive)
GCACGUUCAGUGCACACCUTT against Nubp1	2.59 (active)
GGUGCCAACCUCAAUUCAUTT against Hnf4a	1.9 (inactive)
GCAGUUGGGUUGGUAACUATT against Ash1l	0.101 (inactive)
GCCGACCACAGUACAAGACTT against Bivm	1.08 (inactive)
GCACAACAAGCGAUGUCAUTT against Myo9b	-2.13 (active)
GCUGUGUUAGAAAGCAGGCTT against 4931406H21Rik	0.927 (inactive)
GUGGGAAUUCUGAAAAAUATT against Vmn1r231	0.301 (inactive)
GGAAGCACGUUGGAAGGAUTT against Olfr845	0.461 (inactive)
GGCUUAAGUGUGCAGCUACTT against B3gnt4	-0.479 (inactive)
GCUAACACUGCGCUUGGAATT against 1700067K01Rik	-1.39 (inactive)
GGGUCAAGUUUACAGAUGATT against Luc7l	0.0159 (inactive)
GGGCUGAAUAAGGAACUGUTT against Nudt16l2	1.46 (inactive)
GCGGGCCAUGACAAUUACUTT against Slc45a1	0.566 (inactive)
CGUAUUAUCUGAGUGAACATT against Fth1	-0.974 (inactive)
GGAGAAAGCCUUCCUUAGUTT against Trpc5	-0.115 (inactive)
GGGUGCAUUUUAAAUACUATT against Spred2	0.73 (inactive)

Sequence	z-score
GGCAGAUGUACUGAUUAAATT against Tmprss11g	1.05 (inactive)
CCAAUGAUAGACUUUAUACTT against Adgrv1	-0.252 (inactive)
GGAUUCAUAGACUUCAUAGTT against Impdh1	0.608 (inactive)
GGUAAAAGCUACCAUUCAGTT against Ap2a2	-0.947 (inactive)
CCUAUGCUAUGUAGUUUAATT against Adam21	5.58 (active)
GGUUUGUUUUCAGAUGAAGTT against Washc2	0.155 (inactive)
GCUUUCUGGGUAACAUAGGTT against Ubqln3	-1.46 (inactive)
GGGACUUUCGUAAUAAACCTT against Lman1	-1.26 (inactive)
GCUCAUGUAGGAUGUAUAUTT against Olfr146	-0.483 (inactive)
GCAAGCAGAGAUGUUACAUTT against Olfr1284	-0.975 (inactive)
CCAGUUGACAGGUUUGAUCTT against Habp4	-0.255 (inactive)
UCCAUACUACUCAUCAAAUTT against Olfr68	3.78 (active)
GCGAUACCGUGCCAUGUUUTT against Dohh	-1.21 (inactive)
GGAUACACACAGAGAAUAUTT against Arhgef10l	0.161 (inactive)
GGGACCAGAACAAAUACAATT against Klc3	4.06 (active)
GGAAAUAAUGACCAAGUACTT against Grk5	-1.32 (inactive)
GGACUUGAAAGAUAAAUAGTT against Crx	0.163 (inactive)
GGAAAUUUUGAACCUGACATT against Setd3	0.125 (inactive)
GCCAAACUUAGCGUGCUCATT against Dgkk	0.607 (inactive)
GGACUUUACAGACACUUUUTT against Kdm1b	-1.57 (inactive)
GACUAUGUGGUCUACUCGUTT against Drd4	2.86 (active)
GGGUAUAGGGAUGGUGAAUTT against Ppil1	0.834 (inactive)

Sequence	z-score
GCCGAGUCUCAGCUUGUAATT against Dnajc3	0.258 (inactive)
GCUCAAACACUUACACACUTT against Alcam	-0.616 (inactive)
GCCUUUAAUACAUAGGCUUTT against Cxcl9	-0.381 (inactive)
GGGAUUUUGUACAUUUUUGTT against Egln3	1.51 (inactive)
GGAGAUUUCUGAAACUAGATT against Tiaf2	-2.09 (active)
CCAUGUCCUAACCUGAAACTT against Zic5	0.372 (inactive)
GGAGAUGAAGCUCUGGAUATT against Spock2	0.132 (inactive)
CCUGGCAUAAGUGGUUUUATT against Zfp82	1.13 (inactive)
CGUUUGCUCUAAAGCCAGGTT against Smagp	0.886 (inactive)
GAUACCAAGCUAAAAGAUCTT against Ear10	0.0579 (inactive)
GGACUUCUAAAAAUCUCUGTT against Gabrb2	0.746 (inactive)
GGUAUAUCGCCUAAUCACUTT against Chd6	-0.885 (inactive)
CGCAGAGUUAAUUUCUUGUTT against Rchy1	0.995 (inactive)
GCGUAUACCAUGCAGAUAUTT against Sigmar1	1.05 (inactive)
GGCAUUUACUACUUCAUAGTT against Nfam1	0.738 (inactive)
GGGAGAAUCUAACUAAGCCTT against Sirt7	0.383 (inactive)
CCGUUUUGAACCAUAAAAATT against Zfp7	-0.873 (inactive)
GUGCUCUAUGUCUUCACUGTT against Ltb4r2	-1 (inactive)
GCGGCUUAGUCCAUCAGGATT against Aplf	0.819 (inactive)
GCUAUUCAAUGGACCAGAATT against Olfr490	-2.26 (active)
GGUCCUACAGGAGAAGAUCTT against Tekt2	-2.09 (active)
